Test results published in PubChem BioAssay (NCATS).
Where “and” joins values, the source holds several entries; their conditions need not be identical. Identical values can stand only once. Results filed as inconclusive are left out. Where a call stands in place of a potency, no number is given. Calls of active or inactive are those of the source. Calls follow the shape of the dose curve; as a rule, active = well fitted inhibition curve with a large enough effect; inconclusive = small, poorly fitted or top-dose-only effect; inactive = flat fitted curve, though single readings scatter.

Assay: Primary qHTS for inhibitors of nuclear receptor binding SET domain protein 2 (NSD2) in an isogenic RCH-ACV NSD2 p.E1099K mutant (9B) (AID 1645876); also: nearly all actives have a fitted effect of over 70% in size
Conditions: RCH-ACV (leukaemia line) NSD2 E1099K (9B) viability, CellTiter-Glo, 72 h; series mostly up to 44.9 µM
Potency is read from the fitted curve at half-maximal effect.

| Structure (SMILES) | Potency |
| --- | --- |
| Cc1ccc(OC[C@H](O)[C@H](C)NC(C)C)c2c1CCC2 | inactive |
| CN1C(=O)c2sccc2N(C)c2nc(Nc3ccc(S(N)(=O)=O)cc3)ncc21 | 1.05 µM (active) |
| C=C(C)[C@@H]1CC[C@]2(C(=O)O)CC[C@]3(C(=O)O)[C@H](CCC4[C@@]5(C)CCC(=O)C(C)(C)C5CC[C@]43C)C12 (some centres undefined) | 11.2 µM (active) |
| C=C1/C(=C/C=C2\CCC[C@@]3(C)C2CCC3[C@H](C)/C=C/[C@@H](O)C2CC2)C[C@@H](O)C[C@@H]1O (some centres undefined) | 23 µM (active) |
| COc1c2c(nc3occc13)C(CC=C(C)C)(OC)C(O)CC2 (centres undefined) | inactive |
| CC(=O)N[C@H]1[C@H](O[C@H]2CC[C@@]3(C)C(CC[C@]4(C)C3CC=C3C5CC(C)(C)CC[C@]5(C(=O)O)C(O)C[C@]34C)C2(C)C)O[C@H](CO[C@@H]2O[C@H](C)[C@H](O)[C@H](O)[C@H]2O[C@@H]2OC[C@@H](O)[C@H](O)[C@H]2O)[C@@H](O)[C@@H]1O (some centres undefined) | 2.45 µM (active) |
| Nc1nc2c(ncn2C2OC3COP(=O)(O)OC3C2O)c(=O)[nH]1 (centres undefined) | inactive |
| CC(O)(C(=O)C1CC1(CO)COC1OC(CO)C(O)C(O)C1O)C1C(O)CC2C3CC=C4CC(O)CC(O)C4(C)C3C(O)CC21C (centres undefined) | 0.342 µM (active) |
| CCC/C=C/C(=O)O[C@H]1CC(C)(C)CC2[C@@]13[C@H](O)C[C@]1(C)[C@@]2(CCC2[C@@]4(C)CC[C@H](O[C@@H]5O[C@H](C(=O)O)[C@@H](O)[C@H](O[C@@H]6O[C@H](CO)[C@H](O)[C@H](O)[C@H]6O[C@@H]6O[C@@H](C)[C@H](O)[C@@H](O)[C@H]6O[C@@H]6OC[C@](O)(CO)[C@H]6O)[C@H]5O[C@@H]5O[C@H](CO)[C@H](O)[C@H](O)[C@H]5O)C(C)(C)C4CC[C@]21C)O[C@H]3O (some centres undefined) | 1.73 µM (active) |
| O=C(Nc1cc(C(F)(F)F)cc(C(F)(F)F)c1)c1cnc(Cl)nc1C(F)(F)F | 25.8 µM (active) |
| C=C[C@@]12COC(=O)C(=C)[C@@H]1[C@@H](O)[C@H](C(=C)C(=O)OC)[C@@H](O)C2 | inactive |
| C/C=C/C=C/C(=O)O[C@@H]1C=C2COC(=O)[C@]2(O)[C@@]2(C)CCCC(C)(C)[C@H]12 | inactive |
| C[C@@]12C(=O)N(c3ccc(C(=O)Nc4cccc5cccnc45)cc3)C(=O)[C@@H]1[C@@H]1C=C[C@H]2C1 | inactive |
| O[C@@](Cc1ncc(CC2(C(F)(F)F)CC2)[nH]1)(c1ccc(-n2cccn2)cc1)C(F)(F)F | 23 µM (active) |
| CN1CCN(S(=O)(=O)c2ccc(-c3cnc(N)c(C(=O)Nc4cccnc4)n3)cc2)CC1 | 0.317 µM (active) |
| CC1(C)CCCC2(C)C1C(=O)C=C(C(=O)O)C2(O)C(=O)O (centres undefined) | 25.8 µM (active) |
| CC(C)=CCCC1(C)/C=C/C(OC(=O)C=C(C)C)C(C)(O)/C=C/C(=O)/C(CO)=C\C1 (centres undefined) | 11.2 µM (active) |
| C/C=C(/C)C(=O)OC1CC(C)(C)CC2C3=CCC4C5(C)CCC(O[C@@H]6O[C@H](C(=O)O)[C@@H](O)[C@H](O)[C@H]6O[C@@H]6O[C@H](CO)[C@H](O)[C@H](O[C@@H]7OC[C@H](O)[C@H](O)[C@H]7O[C@@H]7O[C@H](CO)[C@@H](O)[C@H](O)[C@H]7O)[C@H]6O)C(C)(C)C5CCC4(C)C3(C)C(O)C(O)C12CO (some centres undefined) | 2.18 µM (active) |
| Cc1cc(CS(=O)(=O)c2ccccc2)cc(OCc2ccc(CN3CCCC3CO)cc2)c1 (centres undefined) | 14.5 µM (active) |
| COc1ccc(-n2c(SCCCN3C(=O)c4cccc5cccc(c45)C3=O)nnc2-c2ccncc2)cc1 | inactive |

| Structure (SMILES) | Potency |
| --- | --- |
| C=C(C)C1CCC2(C(=O)O)CCC3(C)C(CCC4C5(C)C(C=O)C(O)C(C)(C)C5CCC43C)C12 (centres undefined) | inactive |
| CN1CCN(c2ccc(Nc3cc(-c4cccc(-n5ccc6cc(C7CC7)cc(F)c6c5=O)c4CO)cn(C)c3=O)nc2)CC1 | 20.6 µM (active) |
| N[C@@H]1c2cccnc2[C@H](OC(=O)N2CCC(n3c(=O)[nH]c4ncccc43)CC2)CC[C@H]1c1cccc(F)c1F | inactive |
| C/C=C(/C)C(=O)O[C@@H]1C[C@@H](OC(=O)CC(C)C)C2(C)C3C(=O)C=C(C)C2C3C1(C)C (some centres undefined) | inactive |
| C=C(C)C1=C[C@@]2(C)C(=CC1=O)CC[C@@H](O)[C@@H]2C | inactive |
| CC(C)(Cc1ccccc1)NCC(O)c1ccc(O)c(NS(C)(=O)=O)c1 (centres undefined) | inactive |
| C[C@]12CC[C@@H]3c4ccc(O)c(O)c4CC[C@H]3[C@@H]1CCC2=O | 18.3 µM (active) |
| CC1(C=O)CCCC2(C)C1CCC13CC(CO)C(CCC12)C3 (centres undefined) | inactive |
| C=CC(C)(O)CC/C=C(/C)COC(=O)C(C)C1CCC(C)(C=C)O1 (centres undefined) | inactive |
| COc1ccc(C2Oc3c(OC)cc(CCCO)cc3C2COC2OC(CO)C(O)C(O)C2O)cc1OC (centres undefined) | inactive |
| O=C(Nc1ncc([N+](=O)[O-])s1)c1ccccc1O | inactive |
| CC1=CC2/C=C(\C)CCC(O)C(=O)C(O)CC(=O)C23C(=O)NC(CC(C)C)C3C1C (centres undefined) | 11.2 µM (active) |
| CCc1cccc(CC)c1-n1c(C=C(C)C)c(C(=O)N2CCNCC2)cc(-c2nc(-c3ccc(C(F)(F)F)cc3)cs2)c1=O | 8.93 µM (active) |
| O=C(Cc1cccc(OC(F)(F)F)c1)Nc1ccc(CCCCc2nnc(NC(=O)Cc3ccccn3)s2)nn1 | inactive |
| CC(=O)OC[C@]12[C@H](OC(C)=O)[C@H](OC(=O)c3ccccc3)[C@@H]3[C@@H](OC(C)=O)[C@]1(OC3(C)C)[C@H](C)C[C@H](OC(C)=O)[C@@H]2OC(=O)c1ccccc1 | inactive |
| C=C1C(=O)O[C@H]2CC(=C)[C@H]3CC[C@@](C)(O)[C@@H]3CC12 (some centres undefined) | 12.9 µM (active) |
| Cc1cccc(C#Cc2cc(F)cc(C#N)c2)n1 | inactive |
| CC(C)n1c(=O)c(C(=O)NC2CC3CCC(C2)N3C[C@@H](O)CN(C)S(C)(=O)=O)cc2ccccc21 (some centres undefined) | inactive |
| Cc1cn(CCN2CCN(c3ccccc3-c3cc(C#N)cc(C(=O)NCCCN4CCCC4)c3)CC2)c2ccccc12 | 6.49 µM (active) and 6.61 µM (active) |
